{"source": "ChEMBL document CHEMBL3988442", "about": "“University of Dundee, Small-Polar-MMV Screening Library” (2021)", "note": "In all, about 48,000 compounds went through this assay and about 13,000 (27%) showed an effect of 50% or more. This is one part of the list.", "data": [{"test_system": "Wolbachia pipientis", "test": "Anti-Wolbachia Cell-Based Screen", "format": "functional", "parameters": "scale not given: in the data most compounds retested in dose-response had high values", "conditions": "5 µM", "units": {"Percent Effect": "%"}, "values": [{"smiles": "O=C(c1ccncc1F)N1C[C@H]2CC[C@@H]1CN(Cc1cccnc1)C2", "Percent Effect": -17.68}, {"smiles": "COc1c(CNCc2ccc(C(=O)N3CCCC3)cc2)c(C)nn1C.Cl", "Percent Effect": 173.2}, {"smiles": "CC(C)(C)CNC1(Cc2cc(C(C)(C)O)on2)COC1", "Percent Effect": -22.48}, {"smiles": "c1cc(-c2cnccn2)cc(-c2ccn(CCN3CCCC3)n2)c1", "Percent Effect": 1.985}, {"smiles": "CC(=O)N1CCOC2(CCCN(Cc3ccc(Cl)c(C(F)(F)F)c3)C2)C1", "note": "(centres undefined)", "Percent Effect": -8.143}, {"smiles": "CN1CC[C@H]2CN(C(=O)c3ccc4sc5c(c4c3)CCNC5=O)C[C@H]21", "Percent Effect": 3.711}, {"smiles": "CCC(C(=O)NCc1ccccn1)N(c1cccc(C)c1)S(C)(=O)=O", "note": "(centres undefined)", "Percent Effect": 1.713}, {"smiles": "COCCN(C)C(=O)c1nc2c(s1)CCCN2C(=O)C1CC1", "Percent Effect": 11.31}, {"smiles": "CC(NC(=O)Cn1cc(-c2ccccc2)cn1)C1CC1", "note": "(centres undefined)", "Percent Effect": 82.35}, {"smiles": "CC1=C[C@@H](CN2CCC(CO)CC2)[C@H](C(C)C)C[C@H]1Cc1nnc(C)o1", "Percent Effect": -9.335}, {"smiles": "O=C(O)C(F)(F)F.c1c2c(nn1CC1CC1)C(CNC1CCOCC1)OCC2", "note": "(centres undefined)", "Percent Effect": 5.412}, {"smiles": "Cc1nnc2n1CCN(C(=O)c1cc3cc(F)ccc3[nH]1)C2", "Percent Effect": 87.27}, {"smiles": "CN(C)c1ccnc(-c2ccnc3c2ccn3C)n1", "Percent Effect": -3.285}, {"smiles": "Cc1ccc(CSc2nc(N)cc(NCCC(N)=O)n2)cc1", "Percent Effect": -9.969}, {"smiles": "Cc1nccn1CCC1CCCCN1C(=O)c1ccc2nonc2c1", "note": "(centres undefined)", "Percent Effect": 1.487}, {"smiles": "Cc1cc(CNC(=O)N2CCN(c3nc(C)c(C)s3)CC2)no1", "Percent Effect": -6.921}, {"smiles": "O=C(Cn1nnn(-c2cccs2)c1=O)NCC1CCOC1", "note": "(centres undefined)", "Percent Effect": 8.767}, {"smiles": "Cc1ccc(NC2CCN(C(=O)COc3ccccc3)CC2)nn1", "Percent Effect": 80.33}, {"smiles": "Cc1ccc(CN2CCOC3(CCN(C(=O)C4CCOC4)CC3)C2)cc1.O=C(O)C(F)(F)F", "note": "(centres undefined)", "Percent Effect": 2.988}, {"smiles": "Cc1cnn(CC(C)NCc2csc(-c3ccco3)n2)c1", "note": "(centres undefined)", "Percent Effect": 6.093}, {"smiles": "O[C@H]1COCCN(Cc2cccc3c2OCO3)C1", "Percent Effect": -4.774}, {"smiles": "CSCC(=O)N1CCC(Oc2cccc(C)c2)CC1", "Percent Effect": 1.414}, {"smiles": "CC(C)Nc1ncnc2c1CCNCC2", "Percent Effect": -5.966}, {"smiles": "NC(=O)N1CCCC(C(=O)N2CCc3c(nc(CC4CC4)[nH]c3=O)C2)C1", "note": "(centres undefined)", "Percent Effect": 10.65}, {"smiles": "O=C(CN1CCCC1c1nc(-c2ccccn2)no1)N1CCNCC1", "note": "(centres undefined)", "Percent Effect": 2.337}, {"smiles": "CC(C)c1nc(/C=C/c2ccc(O)c(Cl)c2)ncc1C(=O)O", "Percent Effect": 6.301}, {"smiles": "CNc1nc(CS(=O)(=O)c2ccccc2)cs1", "Percent Effect": 7.424}, {"smiles": "Cc1cc(C)nc(Nc2cccc(C3CCCN(CC4CC4)C3)n2)n1", "note": "(centres undefined)", "Percent Effect": 109.6}, {"smiles": "Cc1cc(C)n(CC2(CNC(=O)C(c3ccc(F)cc3)N(C)C)CC2)n1", "note": "(centres undefined)", "Percent Effect": 1.569}, {"smiles": "O=C(c1ccc2c(c1)OCO2)N1CCCC(n2cccn2)C1", "note": "(centres undefined)", "Percent Effect": 4.266}, {"smiles": "CC(CNC(=O)c1c[nH]nn1)Oc1cccc(Br)c1", "note": "(centres undefined)", "Percent Effect": -32.96}, {"smiles": "O=C(Nc1cccc(CN2CCC(CO)CC2)c1)c1cc(Cl)c[nH]1", "Percent Effect": 101.9}, {"smiles": "CNS(=O)(=O)CC1CCCN1c1ccc(Br)cn1", "note": "(centres undefined)", "Percent Effect": -12.02}, {"smiles": "OCc1cc2ccccc2nc1NCC1CCN(CC(F)(F)F)C1", "note": "(centres undefined)", "Percent Effect": -4.701}, {"smiles": "CN(C)S(=O)(=O)NCC1OCCc2cn(CC3CCOCC3)nc21", "note": "(centres undefined)", "Percent Effect": 2.181}, {"smiles": "Cc1cccc(N2CCN(CCCNC(=O)c3nccn3C)CC2)c1", "Percent Effect": 29.8}, {"smiles": "CN(C)C1CCCN(C(=O)NCCNC(=O)C2CCCC2)C1", "note": "(centres undefined)", "Percent Effect": 2.147}, {"smiles": "O=C(NCCN1CCOC1=O)c1cnc(-c2cccnc2)nc1", "Percent Effect": 103}, {"smiles": "Cc1ccc(C2(CN3CCN(Cc4cnc(C)n4C)CC3)CC2)cc1.Cl", "Percent Effect": 125}, {"smiles": "O=C(COC(=O)Cc1cccs1)NCc1cccc(NC(=O)C2CC2)c1", "Percent Effect": 2.841}, {"smiles": "N#Cc1ccc(N2CCCC3(CCN(c4cncnc4)C3=O)C2)nc1.O=C(O)C(F)(F)F", "note": "(centres undefined)", "Percent Effect": 104}, {"smiles": "CC(C)[C@H](NS(C)(=O)=O)C(=O)NCc1cc(-c2ccco2)n[nH]1", "Percent Effect": 84.23}, {"smiles": "Cc1noc(C2CCCN(C(=O)c3cc(Cl)cn3C)C2)n1", "note": "(centres undefined)", "Percent Effect": -4.017}, {"smiles": "Cc1nc2ccc(C(=O)N3CCN(CCO)[C@@H]4CS(=O)(=O)C[C@@H]43)cc2o1", "Percent Effect": -12.01}, {"smiles": "Cc1ncsc1-c1ccn(CC(=O)Nc2cnn(C)n2)n1", "Percent Effect": -5.489}, {"smiles": "CC(=O)c1ccc(C(=O)NCc2ccnc(N(C)C)n2)cc1", "Percent Effect": -2.815}, {"smiles": "Fc1ccc2[nH]c(C3CCCN3Cc3c[nH]cn3)nc2c1", "note": "(centres undefined)", "Percent Effect": -35.05}, {"smiles": "Cc1cc(C(=O)NCCN2CCCc3ccccc32)[nH]n1", "Percent Effect": -6.772}, {"smiles": "NC(=O)CC1CCN(S(=O)(=O)c2cnn(-c3ccccc3)c2)CC1", "Percent Effect": 23.91}]}]}
